Bioassay records (PubChem)
HCMV antiviral = qHTS Assay for inhibitors of the human cytomegalovirus (HCMV) | HFF cells, HCMV-luciferase reporter, 72 h; stronger effect = lower value | activity change, negative = inhibition, % at 57.5 µM | 410,000 tested, 4.5% active; in the data active = activity change below about -60%; inconclusive = no clear call, values can overlap the other calls; inactive = above about -39%
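Steps: HFFs plated, 16 h 37C; compounds added; HCMV-luciferase added to MOI 1 PFU/cell; 72 h 37C; OneGlo reagent, 5 min room temperature; luminescence read, normalized to controls.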
VACV Venus inh = qHTS for Stage-Specific Inhibitors of Vaccinia Orthopoxvirus: Venus Reporter Primary qHTS. Vaccinia virus Venus reporter expression, fluorescence. Potency, µM (highest dose often 36.5 µM), most hits filed as inhibitors. 330,000 tested, 0.46% active. AID 720580, 2013; calls by dose curve; tested in A549 cells; note: nearly all actives have a fitted effect of over 30% in size
LASV entry inh = qHTS for Inhibitors of binding or entry into cells for Lassa Virus | Potency, µM (titrated, usually from 37.9 µM), actives largely listed as inhibitors | 300,000 tested, 1.2% active | Lassa virus pseudotype entry inhibition, cell reporter; calls by dose curve; tested in HEK293 cells; note: nearly all actives have a fitted effect of over 50% in size
VACV mCherry inh = qHTS for Stage-Specific Inhibitors of Vaccinia Orthopoxvirus: mCherry Reporter Primary qHTS. Vaccinia virus mCherry reporter infection, fluorescence. Potency, µM (highest dose often 36.5 µM), actives largely listed as inhibitors. 310,000 tested, 0.63% active. AID 720579, 2013; calls by dose curve; tested in A549 cells; note: nearly all actives have a fitted effect of over 35% in size
HCV inhibitor = qHTS Assay for Inhibitors of Hepatitis C Virus (HCV); 340,000 tested, 3.4% active; Huh7.5.1 HCVcc-Cre infection, luciferase reporter, 44 h; Potency, µM (highest dose often 41.8 µM), actives largely listed as inhibitors; AID 651820, 2012; active = well fitted inhibition curve with a large enough effect; inconclusive = small, poorly fitted or top-dose-only effect, or another doubt; inactive = no such curve, though single readings can be large or run the other way
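Whole-lifecycle infectious HCVcc-Cre system; cells 1,000/well, compound then virus (~0.5 moi) added 4 h after plating, 44 h culture. Luciferase read 15 sec following 15 min substrate incubation, room temp.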
MARV entry inh = qHTS for inhibitors of binding or entry into cells for Marburg Virus; Marburg virus pseudotyped entry inhibition, cell reporter; Potency, µM (titrated, usually from 37.8 µM), most hits filed as inhibitors; 300,000 tested, 1.8% active; AID 540276, 2011; calls by dose curve; tested in HEK293 cells
A number is an active result; . = inactive; ? = inconclusive; / = no result shown; ! = repeats disagree. Shown are actives, neighbours in structure and some others; about 7.8% of the full set was active somewhere.

SMILES	HCMV antiviral	VACV Venus inh	LASV entry inh	VACV mCherry inh	HCV inhibitor	MARV entry inh
O=c1c2ccccc2oc2cc(C#CC3(O)CCCCC3)ccc12	-80	.	/	.	?	/
COc1ccc(CCNC(c2ccc(F)cc2)c2nnc(-c3ccccc3Cl)o2)cc1OC (stereo not given)	.	.	.	.	/	13µM
O=c1c2cc(Br)ccc2[nH]c(=S)n1Cc1ccccc1	-62.8	.	?	.	.	.
O=C(N/N=C/c1ccc(Cl)c([N+](=O)[O-])c1)c1ccc2nc[nH]c2c1	.	.	.	.	.	.
Cc1ccc2nc(-c3ccc(NC(=O)COc4ccccc4)cc3)sc2c1	.	.	.	.	/	/
O=S(=O)(c1ccccc1)N1N=C(c2ccccc2)CC1c1ccccc1 (stereo not given)	-74	.	.	.	.	?
COC(=O)C1=C(C)N=C2SC(C)C(=O)N2C1c1cccs1 (stereo not given)	.	.	.	.	.	.
CCOC(=O)N1CCN(c2c(NCCCN(C)c3ccccc3)c(=O)c2=O)CC1	-75	.	/	.	.	/
CC(C)[C@@H]1NC(=O)[C@@H]2CSCCS(=O)(=O)N2C1=O	.	/	?	/	/	/
COc1cc2[nH]c(=O)n(CCC(=O)N3CCN(c4cc(Cl)ccc4C)CC3)c(=O)c2cc1OC	-64	/	.	/	?	?
C[C@H]1[C@@H](NC(=O)Nc2cccc(C#N)c2)CC[C@@]23CCCN2C(=O)CCC[C@@H]13	.	/	/	/	/	/
Cc1cc(C)c2nc(-c3ccccn3)cc(C(=O)NCc3ccc(S(N)(=O)=O)cc3)c2c1	.	.	?	.	?	11µM
COc1ccc(C2C(=O)N(C3CCCCCC3)CC(=O)N2Cc2ccccc2)cc1 (stereo not given)	-67.3	.	?	.	/	/
O=C(Nc1ccc(-c2nc3ccccc3o2)cc1)c1ccc2c(c1)OCO2	-108	/	.	/	?	.
Cc1ccccc1NC(=O)C1CCN(c2cc(-c3ccccc3)nc3ncnn23)CC1	?	?	?	/	.	?
O=C(CSc1nnc(NC(=O)c2ccccc2[N+](=O)[O-])s1)NC1CCCC1	.	.	.	.	.	.
Cc1cc2n(n1)C(c1cccs1)Nc1ccccc1-2 (stereo not given)	.	.	.	.	2.8µM	.
CCOc1ccc(NC(=O)Cn2c(=O)n(CCCCCC(=O)NCc3ccccc3)c(=O)c3sccc32)cc1	.	.	.	.	/	.
NC(N)=Nc1cc2ccccc2c2ccccc12	-83.4	/	/	/	/	/
Cc1cc(C)cc(Nc2cc(-c3ccccc3)nc(C)n2)c1	.	?	.	?	/	?
Cc1ccc(CNC(=O)c2cnn3c(C)c(Cc4c(F)cccc4Cl)c(C)nc23)cc1	.	.	.	.	/	/
O=C(NNc1nc2c(F)cc(F)cc2s1)c1ccccc1	-69.7	.	.	.	.	?
Cc1ccc(C(O)(c2ccc(C)c(C)c2)C2CN3CCC2CC3)cc1C (stereo not given)	-97	/	/	/	?	/
c1ccc2cc(CC3=NCCN3)ccc2c1	.	.	.	/	.	?
CC(C)(C)CNC(=O)C1(C)CCN1C(=O)c1ccccc1CCc1ccccc1 (stereo not given)	.	.	/	.	/	/
SMILES	HCMV antiviral	VACV Venus inh	LASV entry inh	VACV mCherry inh	HCV inhibitor	MARV entry inh
Cc1ccc(-n2c(C)cc(/C=c3/sc4nc5ccccc5n4c3=O)c2C)cc1	/	.	?	/	.	0.282µM
CCc1ccc(CNC(=O)c2cccc(-n3c(C)nc4cccnc43)c2)cc1	.	.	.	.	/	/
CCC(C)NC(=O)Cn1c(=O)c2cccn2c2ccc(F)cc21 (stereo not given)	.	.	.	.	/	/
CCOCCCn1c(SCC(=O)Nc2ccc(C)cc2)nc2ccccc2c1=O	?	.	.	.	/	/
Cc1ccccc1NC(=O)c1cn(-c2ccccc2)nc1-c1ccccc1	?	.	.	.	?	.
O=C(/C=C/c1ccccc1)NC(NC(=S)Nc1ccc(Cl)cc1)C(Cl)(Cl)Cl (stereo not given)	?	/	?	/	?	4.6µM
Cc1cccc(C(=O)Nc2ccc(C(=O)OCc3cc(=O)n4c(C)csc4n3)cc2)c1	.	.	.	.	/	/
Cc1cc(C(=O)OCC(=O)NC(=O)C2CCCCC2)ccc1[N+](=O)[O-]	/	.	/	.	/	/
O=[N+]([O-])c1cc(-n2cnnn2)ccc1N1CCC(Cc2ccccc2)CC1	-103	/	.	/	?	?
CCOc1ccc(NC(=O)CN(c2ccccc2OCC)S(=O)(=O)c2ccccc2)cc1	.	.	?	.	/	/
Cc1nc(C)c(C(=O)N2CCc3c(cnc(C)c3CNC(=O)c3cncs3)C2)s1	/	.	/	.	/	/
CC1CCN(C(=O)Cn2cc(SCC(=O)Nc3ccccc3C(F)(F)F)c3ccccc32)CC1	-64.4	.	.	.	/	/
COc1ccc(Nc2ncnc3sc(-c4ccccc4)cc23)cc1	.	/	.	/	10µM	.
COC(=O)C1=CN(Cc2cccs2)C=C(C(=O)OC)C1c1cccc(O)c1	.	.	7.1µM	.	.	.
O=C(/C=C/c1ccc(F)cc1)NCc1cccs1	.	.	?	.	.	.
CCN(CC)S(=O)(=O)c1cc(NC(=O)c2cc([N+](=O)[O-])ccc2N2CCOCC2)ccc1C	?	.	?	.	?	18µM
COc1ccc(NC(=O)COc2ccccc2Cc2ccccc2)cn1	.	.	?	.	?	?
COc1cc(Cl)c(C)cc1NC(=O)CSc1ccc(C)cc1	.	/	.	/	?	.
CCOC(=O)c1c(C)[nH]c(C)c1S(=O)(=O)N(C)CC(=O)N1CCN(c2ccccc2OC)CC1	.	.	.	.	/	/
Cc1nnsc1C(=O)N/N=C/c1ccc2ccccc2c1O	-100	?	?	2.2µM	?	?
Cc1[nH]nc2c1C(c1ccccn1)N(c1ccc(Br)cc1)C2=O (stereo not given)	-66	/	.	/	.	.
COc1cccc(-n2c(=O)c3c(C)c(C(=O)N(C)C)sc3n(Cc3ccc(F)cc3Cl)c2=O)c1	.	.	.	.	/	/
CCOC(=O)CN(C)C(=O)c1cnn(-c2ncc3c(n2)-c2ccccc2CCC3)c1C	/	.	/	.	/	/
